Measured values taken from PubChem BioAssay (NCATS).
Records with an inconclusive call do not appear. Calls of active or inactive are those of the source. The call rests on the fitted dose curve; in most records, active means well fitted inhibition curve with a large enough effect; inconclusive means small, poorly fitted or top-dose-only effect, or effect the other way; inactive means flat fitted curve, though single readings scatter.

Assay: qHTS for Inhibitors of Plasmodium falciparum (GB4) proliferation (AID 504315); further: nearly all actives have a fitted effect of over 50% in size;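 on activity change, negative = inhibition: 0% = DMSO vehicle and -100% = 0.29 µM artemisinin control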
Settings: P. falciparum GB4 in erythrocytes, SYBR Green DNA, 72 h; series mostly up to 6.7 µM; activity change, negative = inhibition: at the top concentration
Outline: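 Erythrocytes infected with P. falciparum line (0.3% parasitemia, 2.5% hematocrit final) incubated with compounds 72 h at 37 °C, 5% CO2; SYBR Green lysis buffer added, fluorescence read next day. Normalized to 0.29 uM artemisinin and DMSO.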
Potency means the concentration at half of the fitted maximal effect.

Activity change, negative = inhibition, inactive:
COC(=O)CCC(=O)OC1(C)C(=O)C2=CN(Cc3ccc(OC)cc3)C(c3ccc(OC)cc3)=CC2=C(Br)C1=O (stereo not drawn) -12.3%
COC(=O)C1=C(C(=O)OC)[C@@H]2N(C)c3ccc(OC)cc3[C@@]23C[C@@H](C(=O)OC)N(S(=O)(=O)c2cccs2)C3=N1 6.17%
COC(=O)N[C@@H](c1ccccc1)[C@]1(C(=O)OC)CCCC1=O 6.9%
CCN1C(=O)N[C@@H](c2cccs2)C(C(=O)OC)=C1C 15.8%
COC(=O)CCC(=O)OC1(C)C(=O)C=C2C=C(C3CC3)N(C3CCCCC3)C=C2C1=O (stereo not drawn) 4.69%
COC(=O)[C@]1(C)C=C[C@@H](C)[C@H](c2ccccc2Br)N1C(=O)C(F)(F)F 19.2%
CCOC(=O)N1C2=NC(C(=O)OC)=C(C(=O)OC)[C@@H]3N(C)c4ccc(OC)cc4[C@]23C[C@H]1C(=O)OC -0.638%
C[C@@H](c1ccccc1)N1C(=O)[C@@H]2[C@H]3[C@H](O)[C@H](O)CC(=NNC(=O)OCc4ccccc4)[C@@H]3CC[C@H]2C1=O -0.226%
CCCNC(=O)N1C2=NC(C(=O)OC)=C(C(=O)OC)[C@@H]3Nc4ccccc4[C@]23C[C@H]1C(=O)OC -6.68%
CC=Cc1cc2ccccc2c2c(C(=O)OC)c(C(=O)OC)c(C(=O)OC)n12 6.94%
COC(=O)C1=C(C(=O)OC)[C@@H]2Nc3ccccc3[C@@]23C[C@@H](C(=O)OC)N(C(=O)c2ccc(Br)cc2)C3=N1 4.61%
CC1(OC(=O)C2CCCC2)C(=O)C=C2C=C(c3ccsc3)N(c3ccc(CO)cc3)C=C2C1=O (stereo not drawn) 8.6%
C=CCOC(=O)N[C@H](C(C(=O)OC)=C(C)NCc1ccccc1)c1ccc(C)cc1 5.12%
COC(=O)C1=C(C)N(Cc2ccco2)C(=O)N[C@@H]1c1ccco1 -2.14%
C=CCN1c2ccccc2[C@]23C[C@@H](C(=O)OC)N(C(=O)COCc4ccccc4)C2=NC(C(=O)OC)=C(C(=O)OC)[C@H]13 7.27%
COC(=O)CCCC1=CC2=C(c3ccccc3)C(=O)C(C)(OC(=O)C3CCCC3)C(=O)C2=CN1C1CCCC1 (stereo not drawn) 9.88%
CCCCc1nc2c(c3c1C[C@H](C)OC3)CN(S(=O)(=O)c1ccc(Cl)c3nonc13)CC2 -6.68%
CC#CCN1c2ccccc2[C@]23C[C@@H](C(=O)OC)N(C(C)=O)C2=NC(C(=O)OC)=C(C(=O)OC)[C@H]13 3.32%
C=C(C(C)=O)C(O)c1cccs1 (stereo not drawn) 11.1%
CC(C)(C)OC(=O)NCCCC1=CC2=CC(=O)C(C)(OC(=O)c3cccs3)C(=O)C2=CO1 (stereo not drawn) -8.46%
COC/C=C/C1=CC2=CC(=O)C(C)(OC(=O)c3cnc4ccccc4n3)C(=O)C2=CN1CCOC (stereo not drawn) 12.2%
COC(=O)C1=C(C(=O)OC)[C@@H]2N(C)c3ccc(OC)cc3[C@@]23C[C@@H](C(=O)OC)N(S(=O)(=O)c2ccc4c(c2)OCCN4C)C3=N1 -26%
CCCCC1=CC2=C(c3ccco3)C(=O)C(C)(OC(=O)c3ccc(OC)cc3)C(=O)C2=CN1CCc1c[nH]c2ccccc12 (stereo not drawn) 9.63%
O=C(NS(=O)(=O)c1ccc(F)cc1)O[C@@H]1C(=O)c2cc(Br)ccc2O[C@H]1c1ccc2c(c1)OCO2 2.45%
CCCCC1=CC2=C(c3ccco3)C(=O)C(C)(OC(=O)c3ccc(OC)cc3)C(=O)C2=CN1C1CCCC1 (stereo not drawn) 12.7%
COC(=O)CCC(=O)OC1(C)C(=O)C2=CN(C(CO)CO)C(c3ccc(OC)cc3)=CC2=C(Br)C1=O (stereo not drawn) 5.61%
CC(=O)C1=C(C)N(Cc2ccccc2)C(=O)N[C@H]1c1ccco1 -8.13%
COC(=O)[C@@]1(C=C2c3ccc(F)cc3[C@@H](OC)[C@@H]2C)[C@@H]2CC=C[C@@H]21 -6.54%
COC/C=C/C1=CC2=CC(=O)C(C)(OC(=O)c3cnc4ccccc4n3)C(=O)C2=CN1Cc1ccc2c(c1)OCO2 (stereo not drawn) 8.64%
COC(=O)CCC(=O)OC1(C)C(=O)C2=CN(c3ccccc3)C(c3ccc(OC)cc3)=CC2=C(Br)C1=O (stereo not drawn) -6.82%
COC/C=C/C1=CC2=CC(=O)C(C)(OC(=O)c3cnc4ccccc4n3)C(=O)C2=CN1C1CCCC1 (stereo not drawn) -0.478%

Potency, active:
COC(=O)[C@@H](NC(=O)N1CCc2nc(-c3ccc(OC)cc3C)c3c(c2C1)CO[C@@H](c1ccccc1)C3)C(C)C 1900 nM
CCCC[C@]12Cc3cc(OC)c(OC)cc3[C@H](O1)C1=C(O2)C(=O)c2ccccc2C1=O 1690 nM
